Test [1] can be described thus: qHTS profiling of the MIPE4 collection as inhibitors of Plasmodium falciparum (3D7) proliferation (AID 743344).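 Also: scaled between DMSO vehicle wells and 0.29 µM artemisinin as full inhibition.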 Particulars: P. falciparum 3D7 in erythrocytes, SYBR Green DNA fluorescence, 72 h; at 28.5 µM unless noted. In short, it runs like this:
(§1)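 Parasite DNA was quantified by SYBR Green I fluorescence (ex 485, em 535 nm) after overnight lysis in saponin/Triton buffer at room temperature. Cultures at 0.3% parasitemia and 2.5% hematocrit were first exposed to compound for 72 h at 37 C; signals were normalised to artemisinin (0.29 uM) and vehicle wells.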
(In general: In qHTS, concentration-response curves come from the screen itself.)

Test [2] can be described thus: qHTS profiling of the MIPE4 collection as inhibitors of Plasmodium falciparum (DD2) proliferation (Rep 2) (AID 743346). To be noted: P. falciparum Dd2 in erythrocytes, SYBR Green DNA, 72 h; at 28.5 µM unless noted. In short, it runs like this:
as §1

A short description of test [3]: qHTS profiling of the MIPE4 collection as inhibitors of Plasmodium falciparum (HB3) proliferation (AID 743347).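 Also: plate controls were DMSO vehicle wells for no effect and artemisinin wells for full effect.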 Particulars: P. falciparum HB3 in erythrocytes, SYBR Green DNA, 72 h; at 28.5 µM unless noted. In short, it runs like this:
as §1

The conditions of test [4]: Ebola virus entry assay, green fluorescence channel.
For test [5] the following is noted: Ebola virus entry assay, blue channel fluorescence.
The conditions of test [6]: Ebola virus entry assay, green fluorescence channel. The source holds these as a separate data set.
The conditions of test [7]: Ebola virus entry assay, ratio channel readout.
The conditions of test [8]: Ebola virus entry assay, blue channel fluorescence. This is another data set of the same source.
For test [9] the following is noted: Ebola virus entry assay, ratio channel.
Test [10] in a line: qHTS Assay for Identifying Gametocytocidal Compounds (AID 743244; active = well fitted curve in the direction sought with a large enough effect; an effect the other way counts as inactive or inconclusive; also: potency is read from the fitted curve at half-maximal effect;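 as to max response: % is scaled to controls: 0 for no effect and ±100 for the full control effect; actives lower the fluorescent signal which means gametocytes are killed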). Particulars: P. falciparum 3D7 stage III-V gametocytes, alamarBlue, 72 h; max response: stronger effect = lower value. In short, it runs like this: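 In this qHTS viability screen, late-stage 3D7 gametocytes are incubated with compound for 72 h, then with alamarBlue for 24 h; reduced resorufin fluorescence marks killing.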

Test [11] in a line: qHTS assay for small molecule agonists of the antioxidant response element (ARE) signaling pathway measured by Nrf2-dependant transcriptional activity (AID 720636; active = well fitted curve in the direction sought with a large enough effect in the repeat runs; an effect the other way counts as inactive or inconclusive;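 also: HepG2 cells with an ARE-driven luciferase reporter; % of control where 0% means no effect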). In short, it runs like this: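 In HepG2 cells engineered with an Nrf2-responsive luciferase gene, ARE induction was quantified as luminescence after 16 hr compound treatment at 37 C.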
The nature of test [12]: qHTS assay for small molecule agonists of the antioxidant response element (ARE) signaling pathway measured by Nrf2-dependant transcriptional activity - cell viability counter screen (AID 720653; active = well fitted curve in the direction sought with a large enough effect in the repeat runs; an effect the other way counts as inactive or inconclusive; also: potency is read from the fitted curve at half-maximal effect; as to max response: % is scaled to controls: 0 for no effect and ±100 for the full control effect). Particulars: ARE-bla HepG2 viability, CellTiter-Glo ATP luminescence, 16 h; max response: stronger effect = lower value. In short, it runs like this: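 ARE-bla HepG2 cells treated with compounds for 16 h at 37C; this counter screen measures viability as intracellular ATP by CellTiter-Glo luminescence after 30 min at room temperature.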

Test [13] is described as follows: qHTS assay for small molecule antagonists of the retinoid-related orphan receptor gamma (ROR-gamma) signaling pathway - cell viability counter screen (AID 720652; active = well fitted curve in the direction sought with a large enough effect in the repeat runs; an effect the other way counts as inactive or inconclusive;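 also: potency is read from the fitted curve at half-maximal effect; compound exposure lasted 16 hr before ATP read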). In short, it runs like this:
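Steps: seed CHO cells bearing TET-inducible ROR and ROR response element-luciferase; rest 5 hr at 37 C; add compound, then doxycycline; incubate 16 hr; add CellTiter-Glo and read luminescence as ATP-based viability.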

In test [14] the target is T1, Hexokinase-4 (Homo sapiens) + Glucokinase regulatory protein (Homo sapiens) (UniProt P35557+Q14397). Nature of the test: qHTS assay for inhibitors of recombinant human GCK-GKRP interaction: ADP-Glo assay (AID 743206; active = well fitted curve in the direction sought with a large enough effect; an effect the other way counts as inactive or inconclusive;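 also: plate controls were DMSO plus enzyme for no effect and no enzyme for full effect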). In short, it runs like this: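 Pin-transferred compounds meet a 15 nM GST-GCK/15 nM FLAG-GKRP/2 uM S6P mix (dispense concentrations). ATP is then added to 0.4 mM final with 5 mM glucose, and the reaction runs 60 min at room temperature. ADP is quantified luminescently.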
T1 sequence (P35557 whole entry, looked up): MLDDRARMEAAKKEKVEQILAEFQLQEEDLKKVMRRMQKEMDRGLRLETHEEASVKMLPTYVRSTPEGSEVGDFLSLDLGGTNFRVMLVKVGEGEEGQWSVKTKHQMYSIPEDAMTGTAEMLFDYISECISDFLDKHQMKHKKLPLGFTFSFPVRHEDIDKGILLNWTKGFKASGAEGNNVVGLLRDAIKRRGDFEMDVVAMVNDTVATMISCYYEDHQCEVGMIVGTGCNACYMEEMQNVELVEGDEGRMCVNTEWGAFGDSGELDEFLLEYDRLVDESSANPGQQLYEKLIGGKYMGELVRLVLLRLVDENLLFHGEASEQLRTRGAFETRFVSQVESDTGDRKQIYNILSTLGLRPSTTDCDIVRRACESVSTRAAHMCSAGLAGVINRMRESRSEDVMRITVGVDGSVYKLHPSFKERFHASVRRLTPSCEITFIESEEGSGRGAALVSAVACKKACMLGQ
T1 sequence (Q14397 whole entry, looked up): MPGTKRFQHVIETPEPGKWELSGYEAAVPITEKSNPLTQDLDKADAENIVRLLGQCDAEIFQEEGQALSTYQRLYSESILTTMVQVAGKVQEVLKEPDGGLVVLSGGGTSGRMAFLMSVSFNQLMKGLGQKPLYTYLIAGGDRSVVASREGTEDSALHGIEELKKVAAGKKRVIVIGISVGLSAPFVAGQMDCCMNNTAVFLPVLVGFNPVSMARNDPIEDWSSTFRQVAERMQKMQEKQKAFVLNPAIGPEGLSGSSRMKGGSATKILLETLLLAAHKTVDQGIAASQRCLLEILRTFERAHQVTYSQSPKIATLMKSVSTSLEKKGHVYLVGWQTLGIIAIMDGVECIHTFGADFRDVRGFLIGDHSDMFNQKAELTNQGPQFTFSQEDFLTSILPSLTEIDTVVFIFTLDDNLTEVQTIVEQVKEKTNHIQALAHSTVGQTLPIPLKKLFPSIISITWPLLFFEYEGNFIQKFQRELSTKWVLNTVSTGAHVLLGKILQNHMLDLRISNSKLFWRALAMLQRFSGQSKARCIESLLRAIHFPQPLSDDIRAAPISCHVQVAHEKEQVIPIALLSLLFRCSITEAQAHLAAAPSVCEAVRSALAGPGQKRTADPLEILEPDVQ

Test [15] has as its target T1, Hexokinase-4 (Homo sapiens) + Glucokinase regulatory protein (Homo sapiens). Nature of the test: qHTS assay for inhibitors of recombinant human GCK-GKRP interaction: HTRF assay (AID 743207; active = well fitted curve in the direction sought with a large enough effect; an effect the other way counts as inactive or inconclusive;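 also: 0% = DMSO with GCK present and -100% = DMSO wells lacking GCK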). In short, it runs like this:
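HTRF read-out (ex 320 nm; 615/665 nm emission) after 60 min RT equilibration of 5 nM GST-GCK, 5 nM FLAG-GKRP, 2 uM S6P, compound and anti-FLAG/anti-GST detection antibodies; signal normalized between DMSO wells with and without GCK.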

The nature of test [16]: qHTS assay for cell viability of HEK293 cells (AID 743288; active = well fitted curve in the direction sought with a large enough effect; an effect the other way counts as inactive or inconclusive; also: potency is read from the fitted curve at half-maximal effect; nearly all actives have a fitted effect of over 50% in size). Particulars: ATP luminescence (CellTiter-Glo), 18 h; max response: stronger effect = lower value. In short, it runs like this:
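ATP luminescence (CellTiter-Glo) reports metabolically competent cell number after parental HEK293 cells, 2,000/well, were treated with DMSO-dissolved compounds for 18 h at 37 C; reagent incubation 30 min, room temperature.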

Inconclusive results are not listed. For some assays here: Entries with a potency or affinity are not part of this list. Activity calls are given as the source filed them.
For efficacy in this document: 0% is about no effect.

On to `CO[C@]12CC[C@@]3(C[C@@H]1[C@](C)(O)C(C)(C)C)[C@@H]1Cc4ccc(O)c5c4[C@@]3(CCN1CC1CC1)[C@H]2O5`, for which the parasite growth, % of DMSO control in test [1] stood at 5.19% [at 57.2 µM]. Also, the parasite growth, % of control (lower = inhibition) in test [2] was found to be 19.3% [at 57.2 µM]. In test [3], this compound gave a growth, % of control of 7.07% [at 57.2 µM]. Further, in test [4], the efficacy was -151% (inactive). Further, the call in test [5], in test [6] and in test [7] was inactive. For the same compound, the half-maximal activity concentration (AC50) in [8] was 5.62 µM (active); in [9], 3.16 µM (active).

Regarding `CCC(COC(=O)c1cc(OC)c(OC)c(OC)c1)(c1ccccc1)N(C)C` (configuration not stated), in [10], the max response was 10.7% (inactive). Besides, the efficacy in [4] is 72.4% (inactive). Moreover, the outcome in [5], in [6], in test [7] and in [8] was inactive. The concentration at half-maximal activity (AC50) in [9] was 17.8 µM (active).

Turning to `Cc1nccn1CC1CCc2c(c3ccccc3n2C)C1=O` (configuration not stated), the efficacy in test [4] is -22.2% (inactive). Further, the call in test [5], in [6] and in test [7] was inactive. Besides, the AC50 in [8] and in test [9] was 22.4 µM (active) in each case.

Turning to `CN(C)CCC=C1c2ccccc2CCc2ccccc21`, the Potency result in test [11] was “inactive”. The max response in test [12] was -15% (inactive). Further, the Potency in test [10] is 1.26 µM (active). In test [4], the efficacy is 121% (inactive). Further, the figures for the AC50 in test [5], in test [8] and in test [9] were 11.2 µM (active), 8.91 µM (active) and 7.94 µM (active), respectively. Also, the outcome in test [6] and in [7] was inactive.

Compound `CCn1cc(C(=O)O)c(=O)c2cc(F)c(N3CCNCC3)cc21` registered a parasite growth, % of DMSO control in test [1] of 48%. The parasite growth, % of control (lower = inhibition) in test [2] was determined as 42.3%. The compound also displayed a growth, % of control in test [3] of 82.1%. For the same compound, the efficacy in test [4] is -31.6% (inactive). In addition, the compound was called inactive in test [5], in test [6], in test [7], in test [8] and in test [9].

Consider `CC(COc1ccccc1)N(CCCl)Cc1ccccc1` (configuration not stated), for which the Potency in test [13] is 42.2 µM (active). The results for the max response in test [12] and in test [10] were -12.5% (inactive) and 3.46% (inactive), respectively. Further, the growth, % of control in [3] was determined as 91.2%. Further, in test [4], the efficacy was 44% (inactive). Further, the compound was called inactive in test [5], in test [6] and in test [7]. For the same compound, the concentration at half-maximal activity (AC50) in test [8] was 28.2 µM (active); in test [9], 17.8 µM (active).

Turning to `O=c1[nH]c2ccccc2n1C1CCN(CCCC(c2ccc(F)cc2)c2ccc(F)cc2)CC1`, the Potency result in test [11] was “inactive”. In addition, the Potency in test [12] and in [16] was 50.1 µM (active) throughout. In addition, the result in [14], in test [15] and in test [6] was inactive. Moreover, the efficacy in test [4] is -303% (inactive). The AC50 in test [5] is 11.2 µM (active); in test [7] it was 7.95 µM (active); in test [8], 3.16 µM (active); in test [9] it was 3.98 µM (active).

Take `CN1CCN(C(=O)O[C@H]2c3nccnc3C(=O)N2c2ccc(Cl)cn2)CC1`: the max response in test [10] was -4.73% (inactive). For the same compound, the parasite growth, % of DMSO control in test [1] worked out at 95.4%. For the same compound, in [2], the parasite growth, % of control (lower = inhibition) turned out to be 86.8%. The same compound returned a growth, % of control in [3] of 97.2%. The efficacy in [4] was 27.7% (inactive). Moreover, the call in test [5], in [6], in test [7] and in [8] was inactive.

With `OCCN1CCN(CCCN2c3ccccc3Sc3ccc(C(F)(F)F)cc32)CC1`, the Potency in test [10] is 11.2 µM (active). In test [4], the efficacy was -98.3% (inactive). Moreover, the compound was classed as inactive in [5], in test [6] and in [7]. Also, the concentration at half-maximal activity (AC50) in test [8] was 3.55 µM (active); in test [9] it was 3.16 µM (active).

In general, AC50 refers to the concentration giving half of the maximal activity seen.

For the origin of these results see PubChem BioAssay (NCATS).
